# From PubChem BioAssay
# A selection: hits, their analogues and other compounds. The true share with any hit is near 1.1%.
# HTR5A ag ctr: counter-screen for OPRM1-OPRD1 agonists: human HTR5A agonism. HTR5A agonist assay, luminescence, cell-based. activation, % at 9.3 µM. 340,000 compounds, 0.61% hits. P47898; in the data active = activation mostly above about 9.5%, no sharp cut-off; inactive = mostly below about 7.6%;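 note: 0% = cells with vehicle only and 100% = reference agonist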
# MOR-DOR inv ag-1: inverse agonists of human mu-delta opioid receptor heterodimerization. 340,000 compounds, 0.21% hits. inhibition, % at 9.3 µM. cell-based MOR-DOR heterodimer luminescence, inverse agonism; in the data active = inhibition above about 22%, passing the limit was not always enough;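 note: 0% = cells with DMSO and 100% = wells without cells with DMSO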
# MOR-DOR ag-1: agonists of human mu-delta opioid receptor heterodimerization; P35372+P41143; cells, OPRM1-OPRD1 heterodimerization, luminescence; activation, % at 9.3 µM; 340,000 compounds, 0.3% hits; in the data active = activation above about 18%;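 note: 0% = vehicle-treated cells and 100% = reference agonist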
# HTR5A inv ctr: HTR5A inverse agonism, opioid heterodimer counter-screen | P47898 | HTR5A cell line, luminescence | inhibition, % at 9.3 µM | 340,000 compounds, 0.083% hits; in the data active = inhibition mostly above about 23%, no sharp cut-off; inactive = mostly below about 18%;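 note: 0% = cells with DMSO and 100% = no-cell wells with DMSO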
# MOR-DOR inv conf: OPRM1-OPRD1 heterodimer inverse agonism, confirmation | 580 compounds, 20% hits | AID 504900 | inhibition, % at 9.3 µM | cells expressing OPRM1/OPRD1 heterodimer, luminescence | shares compounds with MOR-DOR inv ag-1; in the data active = inhibition above about 32%;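 note: 0% = cells with DMSO and 100% = wells lacking cells with DMSO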
# HTR5A inv ctr2: counter-screen for OPRM1-OPRD1 inverse agonists: human HTR5A inverse agonism; 580 tested, under 10 active; inhibition, % at 9.3 µM; shares compounds with MOR-DOR inv ag-1; HTR5A-expressing cells, luminescence; AID 504914;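 note: 0% = cells with DMSO and 100% = no-cell wells with DMSO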
# MOR-DOR inv ag-2: counter-screen for HTR5A inverse agonists: OPRM1-OPRD1 heterodimerization inverse agonism | shares compounds with HTR5A inv ctr | U2OS counter-screen cells, complementation luminescence | inhibition, % at 9.3 µM | 190 tested, under 10 active;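 note: 0% = cells with DMSO and 100% = wells without cells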
# HTR5A inv conf: confirmation of human HTR5A inverse agonists | shares compounds with HTR5A inv ctr | HTR5A-expressing cells, inverse agonism, luminescence | inhibition, % at 9.3 µM | 190 tested, under 10 active;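 note: 0% = cells with DMSO and 100% = no cells with DMSO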
# MOR-DOR ag-2: promotes OPRM1-OPRD1 heterodimerization in HTR5A counter-screen. shares compounds with HTR5A ag ctr. U2OS counter-screen cells, complementation luminescence, 3 h. activation, % at 9.3 µM. 800 compounds, 13% hits; in the data active = activation above about 18%
# HTR5A ag conf: confirmation of human HTR5A agonists | 800 compounds, 17% hits | activation, % at 9.3 µM | HTR5A agonist cell assay, luminescence | shares compounds with HTR5A ag ctr; in the data active = activation above about 17%;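 note: 0% = cells with vehicle only and 100% = full reference agonist response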
# * hit, by the source's call; x = not tested or not shown. Unless noted, the rule behind the calls is not given here.
SMILES,HTR5A ag ctr,MOR-DOR inv ag-1,MOR-DOR ag-1,HTR5A inv ctr,MOR-DOR inv conf,HTR5A inv ctr2,others
CC1CCC(C(C)C)C(OC(=O)Cn2c(COc3ccccc3)[n+](C)c3ccccc32)C1 (stereo not drawn),14.9*,-7.4,1.4,-5.6,x,x,MOR-DOR ag-2=3.0;HTR5A ag conf=5.6
CCOC(=O)c1c(NS(=O)(=O)c2ccccc2)n(CCCOC)c2nc3ccccc3nc12,-3.2,45.9*,-9.5,-29.0,-51.3,-117.8,
COc1cc2c(cc1OC)C13CCN4C=C5CCOC6CC(=O)N2C1C6C5CC43 (stereo not drawn),3.0,1.7,-0.4,-11.6,x,x,
Cc1[nH]c2ccc(OCc3ccccc3)cc2c1CCN,0.9,12.1,-2.5,-3.2,x,x,
O=c1[nH]c(O)c(N=Nc2cc([N+](=O)[O-])ccc2O)c(=O)[nH]1,-10.3,29.1,-5.8,27.8*,x,x,MOR-DOR inv ag-2=20.9;HTR5A inv conf=15.8
Cc1[nH]c2ccc(O)cc2c1CCN,40.3*,-2.8,0.5,-143.9,x,x,MOR-DOR ag-2=0.9;HTR5A ag conf=50.3*
N#Cc1c(Br)n(C2OC(CO)C(O)C2O)c2ncnc(N)c12 (stereo not drawn),80.8*,10.1,-2.3,-310.1,x,x,MOR-DOR ag-2=32.3*;HTR5A ag conf=24.1*
COCCn1c(O)c(/C=N/NC(=O)CSC(=S)N2CCCC2)c(=O)[nH]c1=S,-0.7,15.8,-4.2,30.1*,x,x,MOR-DOR inv ag-2=-24.0;HTR5A inv conf=-8.5
CC(=O)OC1CCC2(C)C(CCC3C4CC(N5CC5)C(C(C)=O)C4(C)CC(=O)C32)C1 (stereo not drawn),4.9,-6.2,1.3,-18.9,x,x,
COC(=O)C1=C(c2cccc(OCc3ccccc3)c2)C[C@@H]2CC[C@H]1N2C(=O)NCc1ccc(Cl)cc1,0.9,-4.3,0.8,-2.8,x,x,
CC(C)OC(=O)c1c(N)n(Cc2ccco2)c2nc3ccccc3nc12,-4.8,21.2,-4.3,10.5,x,x,
C[C@H]1CCC[C@@H](O)CCC/C=C/c2cc(O)cc(O)c2C(=O)O1,-1.8,2.1,-0.4,-4.1,x,x,
C[C@H]1CCC/C=C/C2C[C@H](O)CC2[C@H](O)/C=C/C(=O)O1 (stereo partly drawn),1.0,38.5*,-7.0,-2.5,18.6,-2.6,
O=C(NC(=O)c1c(F)cccc1F)Nc1cc(Cl)c(F)c(Cl)c1F,-1.9,6.0,-1.3,6.8,x,x,
COCCOC(=O)c1c(N)n(Cc2ccco2)c2nc3ccccc3nc12,-1.0,28.6*,-4.9,2.9,2.7,4.8,
COC(=O)C1=C(c2ccc(OC)c(OC)c2)C[C@@H]2CC[C@H]1N2C(=O)NCc1cccc2ccccc12,-2.4,13.9,-2.5,1.5,x,x,
CN1CCN(c2c(F)cc([N+](=O)[O-])c(N)c2Br)CC1,-12.3,15.8,-3.4,34.1*,x,x,MOR-DOR inv ag-2=7.5;HTR5A inv conf=1.2
ON1C2CCCCC2N(O)C1c1ccccc1F (stereo not drawn),-3.0,54.4*,-9.4,8.9,-472.1,-63.2,
CC1CCC/C=C/C2CC(O)CC2C(O)/C=C/C(=O)O1 (stereo not drawn),0.4,38.2*,-6.5,-29.0,14.3,-2.9,
O=[N+]([O-])c1ccc(O)c([N+](=O)[O-])c1,0.8,11.6,-2.1,-2.9,x,x,
CC(=O)OC1CCC2(C)C3CCC4(C)C(OC(C)=O)CCC4C3C(C)C2(O)C1 (stereo not drawn),0.6,-17.5,4.0,-2.4,x,x,
COC(=O)c1c(N)n(Cc2ccc(OC)cc2)c2nc3ccccc3nc12,-2.2,32.1*,-7.2,-13.5,-14.7,0.4,
CN(C)C(=O)O/N=C(\N)COc1ccc(C(C)(C)C)cc1,28.6*,-32.1,6.4,0.9,x,x,MOR-DOR ag-2=1.3;HTR5A ag conf=1.1
CN1Cc2cnnn2-c2ccccc2C1c1ccccc1 (stereo not drawn),-3.2,14.9,-3.2,11.1,x,x,
